Assay results: PubChem BioAssay (NCATS)
Several values for one entry are separate records, joined by “and”; a condition that tells them apart may be missing. Identical values can stand only once. Results filed as inconclusive are left out. Where a structure was tested more than once in an assay, its records may differ in their call. Activity calls are given as the source filed them. Unless noted, calls come from the whole dose curve; as a rule, active = well fitted curve in the direction sought with a large enough effect; inconclusive = small, poorly fitted or top-dose-only effect, or another doubt; inactive = no such curve, though single readings can be large; an effect the other way counts as inactive or inconclusive.

Tests used:
[1] = P-glycoprotein substrates identified in KB-8-5-11 adenocarcinoma cell line, qHTS therapeutic library screen (AID 1346987); note: nearly all actives have a fitted effect of over 65% in size; note: potency is the fitted concentration of half-maximal effect; for activity change, negative = cytotoxicity: % is set by controls: 0 for no effect and ±100 for the full control effect
Outline: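 Steps: plate 500 KB-8-5-11 cells/well in DMEM + 10% FCS (colchicine removed); pin compounds in dose-response; incubate 72 h, 37 degree C, 5% CO2; add CellTiter-Glo, 5 min; read luminescence.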

[2] = tested on: Zika virus NS2B-NS3 protease (unlinked complex); test: Primary screen GU Rhodamine qHTS for Zika virus inhibitors: Unlinked NS2B-NS3 protease assay (AID 1347159); note: % is set by controls: 0 for no effect and ±100 for the full control effect; nearly all actives have a fitted effect of over 60% in size
Outline: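 Noncovalent NS2B hydrophilic domain–NS3 protease domain complex (25 nM) preincubated 15 min at room temperature with compounds (up to 114 microM) in 10 mM Tris-HCl pH 8.0, 0.01% Tween 20; 1.5 microM Rhodamine110 substrate added, fluorescence change over 15 min fitted to Hill equation.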

[3] = tested on: Zika virus NS2B-NS3 protease (linked construct); test: Primary screen NINDS Rhodamine qHTS for Zika virus inhibitors (AID 1347160); note: nearly all actives have a fitted effect of over 55% in size; for activity change, negative = inhibition: % is set by controls: 0 for no effect and ±100 for the full control effect
Outline: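 Purified linked NS2B-NS3 protease (NS2B hydrophilic domain joined to NS3 protease by flexible linker), 25 nM in 10 mM Tris-HCl pH 8.0, 0.01% Tween 20. Compounds titrated, 15 min preincubation at room temperature; 1.5 microM Rhodamine110 substrate, FITC fluorescence change over 15 min.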

[4] = molecular target: Calcium and integrin-binding protein 1 (Homo sapiens) (UniProt Q99828); test: Primary qHTS for Identification of Calcium Integrin Binding Protein 1 (CIB1) Competitor (AID 1508620);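 note: GST tagged CIB1 binding a fluorescein labelled alphaIIb integrin peptide tracer; top concentration of the series differs between compounds; % is set by controls: 0 for no effect and ±100 for the full control effect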
Outline: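 Fluorescence polarization competition: CIB1-GST (1 uM final) preincubated with compound 15 min at room temperature, then FITC-labeled alphaIIb peptide (100 nM final) added for another 15 min. Polarization read at Ex 480/Em 540.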

[5] = Primary qHTS for inhibitors of nuclear receptor binding SET domain protein 2 (NSD2) in an isogenic RCH-ACV NSD2 p.E1099K mutant (9B) (AID 1645876); note: nearly all actives have a fitted effect of over 70% in size; note: potency is the fitted concentration of half-maximal effect
[6] = Primary qHTS for inhibitors of nuclear receptor binding SET domain protein 2 (NSD2) in an RCH-ACV wild type WT cells (2C) (AID 1645877); note: nearly all actives have a fitted effect of over 70% in size; note: potency is the fitted concentration of half-maximal effect
[7] = molecular target: Glutathione peroxidase 1 (Homo sapiens) (UniProt P07203); test: Primary qHTS Assay for Inhibitors of Recombinant Selenoprotein Glutathione Peroxidase 1 (GPX1) (AID 1845191); note: nearly all actives have a fitted effect of over 65% in size
Outline: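 Recombinant GPX1 (10 nM final) was preincubated with compound for 30 min at room temperature, then reacted with 1 mM GSH, 0.5 mM CHP, 0.5 mM NADPH and 100 nM glutathione reductase; NADPH fluorescence (340/450 nm) was read at 0 and 15 min.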

[8] = molecular target: Phospholipid hydroperoxide glutathione peroxidase GPX4 (Homo sapiens) (UniProt P36969); test: Primary qHTS Assay for Inhibitors of Recombinant Selenoprotein Glutathione Peroxidase 4 (GPX4) (AID 1845192); conditions: outcome: dose series up to 50 µM unless noted; note: nearly all actives have a fitted effect of over 65% in size; for activity change, negative = inhibition: % is set by controls: 0 for no effect and ±100 for the full control effect
Outline: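 GR-coupled readout: 100 nM GR, 1 mM GSH, 0.5 mM NADPH; NADPH fluorescence (ex 340/em 450 nm) read at t=0 and after 15 min RT. GPX4 200 nM, preincubated 30 min with compound; substrate 0.5 mM CHP.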

[9] = tested on: Nanoluciferase (engineered Oplophorus gracilirostris luciferase); test: Primary Nanoluciferase (NLuc) qHTS assay for identification of artifact compounds. (AID 1845222);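 note: NLuc secreted into diluted conditioned medium of S16 cells; 0% = DMSO and -100% = no enzyme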
Outline: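 Concentration-response data were obtained by luminescence after 5 min with Nano-Glo substrate at 1:100. The enzyme was diluted S16 NLuc-expressing cell medium, preincubated with compound for 15 min at RT. Curves were fitted with a 4-parameter Hill model.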

[10] = qHTS drug screen for cell cycle checkpoint inhibitors in PARPi-resistant BRCA-mutant ovarian cancer cell lines. (AID 1963452; calls by dose curve); conditions: PEO1/OlaR viability, CellTiter-Glo luminescence, 96 h, stronger effect = lower value
Outline: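 PEO1, PEO4 and PEO1/OlaR ovarian cancer cells, 600 per well, exposed 96 h at 37C to a dilution series. Viability read by CellTiter-Glo luminescence, normalized to DMSO and empty wells; activity summarized as Z-AUC.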

Es-2 = test: Primary qHTS to identify gynecologic anti-cancer compounds using libraries of approved drugs and bioactive compounds (AID 1345084); conditions: Gynecologic cancer cell panel viability, ATPlite luminescence, 48 h; series mostly up to 57.5 µM; note: nearly all actives have a fitted effect of over 55% in size; note: potency is the fitted concentration of half-maximal effect
Outline: (§1)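 Cells, 1,000 per well, were allowed to settle for 16 h at 37 C before compound addition. Five concentrations were tested for 48 h, and viability was read by ATPlite luminescence after 15 min at room temperature.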

HeLa = test: as above; conditions: Gynecologic cancer cell panel viability, ATPlite luminescence, 48 h; series mostly up to 57.5 µM
Outline: as §1

Hek293T = test: as above; conditions: Gynecologic cancer cell panel viability, ATPlite luminescence, 48 h, control line for the selectivity index; series mostly up to 57.5 µM
Outline: as §1

[11] = molecular target: Luciferin 4-monooxygenase (Photinus pyralis) (UniProt P08659); test: Primary firefly luciferase (FLuc) qHTS assay for identification of artifact compounds. (AID 1845220); note: nearly all actives have a fitted effect of over 60% in size;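 for activity change, negative = inhibition: plate controls were DMSO vehicle for no effect and no enzyme for full effect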
Outline: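 Reaction readout was CCD-imaged luminescence, taken 5 min after adding 10 nM purified firefly enzyme to compound-treated wells holding 10 uM luciferin and ATP in pH 7.6 buffer.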

C33A = test: Primary qHTS to identify gynecologic anti-cancer compounds using libraries of approved drugs and bioactive compounds (AID 1345084); conditions: Gynecologic cancer cell panel viability, ATPlite luminescence, 48 h; series mostly up to 57.5 µM; note: nearly all actives have a fitted effect of over 55% in size; note: potency is the fitted concentration of half-maximal effect
Outline: as §1

JEG-3 = test: as above; conditions: Gynecologic cancer cell panel viability, ATPlite luminescence, 48 h; series mostly up to 57.5 µM
Outline: as §1

OV90 = test: as above; conditions: Gynecologic cancer cell panel viability, ATPlite luminescence, 48 h; series mostly up to 57.5 µM
Outline: as §1

Tov-21-G = test: as above; conditions: Gynecologic cancer cell panel viability, ATPlite luminescence, 48 h; series mostly up to 57.5 µM
Outline: as §1

Tov112D = test: as above; conditions: Gynecologic cancer cell panel viability, ATPlite luminescence, 48 h; series mostly up to 57.5 µM
Outline: as §1

CASKI = test: as above; conditions: Gynecologic cancer cell panel viability, ATPlite luminescence, 48 h; series mostly up to 57.5 µM
Outline: as §1

[12] = measured here: PEO1 parental Z-AUC

Phospholipid hydroperoxide glutathione peroxidase GPX4 (Homo sapiens), sequence (P36969 whole entry, looked up): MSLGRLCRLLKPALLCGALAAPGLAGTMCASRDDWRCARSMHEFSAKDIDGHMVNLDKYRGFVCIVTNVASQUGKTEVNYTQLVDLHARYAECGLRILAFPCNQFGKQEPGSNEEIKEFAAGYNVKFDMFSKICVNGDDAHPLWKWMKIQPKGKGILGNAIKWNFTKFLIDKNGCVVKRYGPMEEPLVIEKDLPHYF
Glutathione peroxidase 1 (Homo sapiens), sequence (P07203 whole entry, looked up): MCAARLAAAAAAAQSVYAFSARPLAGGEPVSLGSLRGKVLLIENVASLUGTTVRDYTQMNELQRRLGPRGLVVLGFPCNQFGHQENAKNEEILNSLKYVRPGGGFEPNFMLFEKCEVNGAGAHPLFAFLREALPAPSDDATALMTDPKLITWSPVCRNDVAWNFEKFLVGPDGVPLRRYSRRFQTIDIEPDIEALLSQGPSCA
Calcium and integrin-binding protein 1 (Homo sapiens), sequence (Q99828 whole entry, looked up): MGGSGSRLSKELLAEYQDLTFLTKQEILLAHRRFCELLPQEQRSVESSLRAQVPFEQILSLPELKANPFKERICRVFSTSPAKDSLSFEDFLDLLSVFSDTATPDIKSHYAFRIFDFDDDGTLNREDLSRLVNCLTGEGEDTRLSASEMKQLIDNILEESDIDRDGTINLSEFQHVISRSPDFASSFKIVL

C[C@@H]1CCNC(=O)c2cc3ccc(C(=O)Nc4nc5ccccc5n4CCCN(C)C)cc3n21
inactive: Potency [1] | Potency [2] | Potency [3] | outcome [4] | Potency [7] | Potency [8] | Potency [9] | Z-AUC [10] -0.825 | Potency (Es-2) | Potency (HeLa) | Potency (Hek293T)
active: Potency [5] 16.3 µM | Potency [6] 14.8 µM
-0.925: Z-AUC [10, 12]
-1.11: Z-AUC ([10]; measured here: PEO4 Z-AUC)

Cc1c(C(=O)NCCCO)cnn1-c1nc(-c2cccc(C(F)(F)F)c2)cs1
inactive: Potency [2] | Potency [3] | outcome [4] | Potency [7] | Potency [8] | Potency [11] | Potency [9] | Potency (C33A) | Potency (Es-2) | Potency (HeLa) | Potency (Hek293T) | Potency (JEG-3) | Potency (OV90) | Potency (Tov-21-G) | Potency (Tov112D)
active: Potency [5] 25.8 µM | Potency [6] 25.8 µM

CC1CCC2(NC1)OC1CC3C4CC=C5CC(O[C@@H]6O[C@H](CO)[C@@H](O[C@@H]7O[C@@H](C)[C@H](O)[C@@H](O)[C@H]7O)[C@H](O)[C@H]6O[C@@H]6O[C@@H](C)[C@H](O)[C@@H](O)[C@H]6O)CCC5(C)C4CCC3(C)C1C2C (stereo partly specified)
inactive: Potency [2] | Potency [3] | outcome [4] | Potency [7] | Potency [8] | activity change, negative = inhibition [11] -5.29% [at 11.6 µM] | activity, negative = inhibition [9] -1.63% [at 11.6 µM] | activity change, negative = cytotoxicity (CASKI) -25.1% [at 11.6 µM] | activity change, negative = cytotoxicity (HeLa) -18.6% [at 11.6 µM] | activity change, negative = cytotoxicity (Hek293T) -11.9% [at 11.6 µM] | activity change, negative = cytotoxicity (JEG-3) 4.54% [at 11.6 µM] | activity change, negative = cytotoxicity (Tov-21-G) -23.3% [at 11.6 µM] | activity change, negative = cytotoxicity (Tov112D) -18.2% [at 11.6 µM]
active: Potency [5] 3.46 µM | Potency [6] 3.88 µM

OC(CNCCc1c[nH]c2ccccc12)Cn1c2ccccc2c2ccccc21 (stereo unspecified)
inactive: Potency [2] | Potency [3] | outcome [4] | Potency [8] | Potency [11] | Potency [9] | Potency (Es-2) | Potency (HeLa) | Potency (Hek293T) | Potency (JEG-3) | Potency (OV90) | Potency (Tov-21-G) | Potency (Tov112D)
active: Potency [1] 16.4 µM | Potency [5] 5.15 µM | Potency [6] 4.59 µM

C=CC(=O)Nc1cccc(Nc2nc(Nc3ccc(Oc4ccnc(C(=O)NC)c4)cc3)ncc2F)c1
-0.105: Z-AUC [10, 12]
-0.427: Z-AUC ([10]; measured here: PEO4 Z-AUC)
active: Potency [5] 10.3 µM and 5.9 µM | Potency [6] 10.3 µM and 6.61 µM
inactive: Potency [2] | Potency [3] | outcome [4] | Potency [7] | Potency [8] | Potency [9] | Z-AUC [10] -0.493 | Potency (C33A) | Potency (CASKI) | Potency (JEG-3) | Potency (OV90)

N#Cc1ccc(-c2ccc(NC(=O)Nc3ccc(-c4ccnc5nc[nH]c45)cc3)cc2)cc1
active: Potency (C33A) 5.01 µM
inactive: Potency [3] | Potency [11] | Potency [9]

C=C1C(=O)O[C@H]2[C@H]1[C@@H](OC(=O)/C(C)=C\C)C[C@]1(C)O[C@@H]1[C@H]1O[C@H]1C(=C)[C@H]2O
inactive: Potency [2] | Potency [3] | outcome [4] | Potency [7] | Potency [8] | Potency [9] | Potency (HeLa) | Potency (OV90)
active: Potency [5] 7.13 µM | Potency [6] 4.5 µM | Potency (Es-2) 11.2 µM

CN(C)CCCCCCNC(=O)c1cccc(-c2cc(O)c3ncccc3c2)c1
active: Potency [1] 8.2 µM | Potency [5] 11.5 µM | Potency [6] 7.28 µM
inactive: Potency [3] | Potency [7] | Potency [8] | Potency [11] | Potency [9] | Potency (HeLa) | Potency (JEG-3) | Potency (OV90)

Fc1ccc(C2CCNC[C@H]2COc2ccc3c(c2)OCO3)cc1 (stereo partly specified)
active: Potency [5] 18.3 µM | Potency [6] 11.5 µM | Potency (Es-2) 22.4 µM
inactive: Potency [2] | Potency [3] | outcome [4] | Potency [8] | Potency [11] | Potency [9] | Potency (HeLa) | Potency (Hek293T) | Potency (JEG-3) | Potency (Tov112D)

CC[C@@H](C)[C@H]1C(=O)O[C@H](C(C)C)C(=O)N(C)[C@@H](C(C)C)C(=O)O[C@H](C(C)C)C(=O)N(C)[C@@H](C(C)C)C(=O)O[C@H](CC(C)C)C(=O)N1C
inactive: Potency [2] | Potency [3] | outcome [4] | Potency [7] | Potency [8] | Potency [9] | Potency (JEG-3)
active: Potency [5] 5.41 µM | Potency [6] 2.16 µM

Cc1nc2c(O)cccc2c(=O)[nH]1
inactive: Potency [1] | Potency [5] | Potency [6]

COc1cc([C@@H]2c3cc4c(cc3C(O[C@@H]3O[C@@H]5CO[C@@H](C)O[C@H]5[C@H](O)[C@H]3O)C3COC(=O)[C@@H]32)OCO4)cc(OC)c1OP(=O)(O)O (stereo partly specified)
active: Potency [1] 18.4 µM

CN1CCN(CCC=C2c3ccccc3Sc3ccc(S(=O)(=O)N(C)C)cc32)CC1
active: Potency [1] 23.1 µM
inactive: Potency [7]

CCN(CC)C(=O)c1cc(S(=O)(=O)Cc2ccccc2)c(N2CCC(c3ccccc3)CC2)cc1N(CC)CCN(C)C
active: Potency [1] 16.4 µM
inactive: outcome [4]

CS(=O)(=O)CCNCc1nc(-c2ccc3ncnc(Nc4ccc(OCc5cccc(F)c5)c(Cl)c4)c3c2)cs1
inactive: outcome [1] inactive [at 9.29 µM] | outcome [7] inactive [at 9.52 µM]

COc1cc(/C=C(\C#N)C(N)=O)cc(CSc2nc3ccccc3s2)c1O
inactive: Potency [1] | Potency [5]

O=C(O)c1ccc2c3c1cccc3c(=O)n1c3ccccc3nc21
inactive: Potency [1] | Potency [6] | Potency [7]

CN(CC(=O)N1CCOCC1)Cc1c(Cl)cccc1NC(=O)c1ccccc1
inactive: Potency [7] | Potency [8]

COc1c(Nc2ncc(Cl)c(N[C@H]3[C@H](C(N)=O)[C@@H]4C=C[C@@H]3C4)n2)ccc2c1CCC(N1CCOCC1)CC2 (stereo partly specified)
active: Potency [1] 4.11 µM | Potency [5] 1.05 µM | Potency [6] 3.32 µM

O=C(Nc1cc(Oc2cc(F)c(NC(=O)C3(C(=O)Nc4ccc(F)cc4)CC3)cc2F)ccn1)C1CC1
inactive: Potency [7] | Potency [8]
2.59 µM (active) and inactive: Potency [5] | Potency [6]
active: Potency [1] 4.61 µM
